ALDH1A1 block – qHTS Assay for Inhibitors of Aldehyde Dehydrogenase 1 (ALDH1A1); Aldehyde dehydrogenase 1A1 (Homo sapiens), P00352; Purified ALDH1A1, NADH fluorescence, propionaldehyde substrate; Potency, µM (titrated, usually from 75.3 µM), usual class: inhibitors; 7.3% of 220,000 active; AID 1030, 2008
Target sequence (P00352 whole entry, looked up): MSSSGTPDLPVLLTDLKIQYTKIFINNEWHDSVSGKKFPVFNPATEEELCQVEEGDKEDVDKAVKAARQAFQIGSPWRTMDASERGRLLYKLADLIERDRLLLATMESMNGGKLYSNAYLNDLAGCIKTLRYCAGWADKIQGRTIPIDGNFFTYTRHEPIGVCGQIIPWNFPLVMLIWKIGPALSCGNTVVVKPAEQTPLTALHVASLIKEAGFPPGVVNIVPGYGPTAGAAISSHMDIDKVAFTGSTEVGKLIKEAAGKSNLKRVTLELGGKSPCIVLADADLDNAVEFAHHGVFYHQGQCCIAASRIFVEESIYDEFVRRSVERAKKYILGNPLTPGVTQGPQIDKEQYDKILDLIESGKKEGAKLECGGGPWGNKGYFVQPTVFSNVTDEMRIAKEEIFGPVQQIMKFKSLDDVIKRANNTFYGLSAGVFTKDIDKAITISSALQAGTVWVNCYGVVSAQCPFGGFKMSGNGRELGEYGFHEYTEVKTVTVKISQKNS
Coupling enz – qHTS Assay for Inhibitors of Fructose-1,6-bisphosphate Aldolase from Giardia Lamblia: Coupling assay counterscreen; coupling enzyme system counterscreen, AmpLite Red fluorescence; activity change, negative = inhibition, % at 58.2 µM, hits read low; 0.67% of 290,000 active; in the data active means activity change below about -30%
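Counterscreen of the coupled detection system alone, without aldolase: glyceraldehyde-3-phosphate coupling enzymes plus AmpLite Red readout. Compounds at 57.5 uM final, 10 min RT preincubation, 20 min RT reaction, fluorescence 525/598 nm.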
NPSR antagonist – qHTS Assay for Antagonists of the Neuropeptide S Receptor: cAMP Signal Transduction. Q6W5P4. CHO-NPSR cells, cAMP TR-FRET, antagonist mode. Potency, µM (titrated, usually from 38.3 µM), most hits filed as inhibitors. 1% of 220,000 active; active means well fitted curve in the direction sought with a large enough effect; inconclusive means small, poorly fitted or top-dose-only effect, or another doubt; inactive means no such curve, though single readings can be large; an effect the other way counts as inactive or inconclusive; further: nearly all actives have a fitted effect of over 50% in size
Sfp inh – qHTS Assay for Inhibitors of Bacillus subtilis Sfp phosphopantetheinyl transferase (PPTase); 4'-phosphopantetheinyl transferase ffp (Bacillus subtilis), Q9F4F7; Biochemical Sfp PPTase activity, qHTS; Potency, µM, usual class: inhibitors; 3.5% of 310,000 active; AID 1490, 2009; active means well fitted curve in the direction sought with a large enough effect; inconclusive means small, poorly fitted or top-dose-only effect, or another doubt; inactive means no such curve, though single readings can be large; an effect the other way counts as inactive or inconclusive;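 further: the enzyme is Sfp with the accession as filed and its product quenches rhodamine fluorescence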
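Reaction rates are the 30-min fluorescence difference (ex 525, em 598 nm) in wells containing 15 nM Sfp, 5 uM rhodamine-CoA and 12.5 uM BHQ-2-YbbR at pH 7.6 with 10 mM MgCl2.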
GoLoco inh red – qHTS Assay for Inhibitors of RGS12 GoLoco Motif Activity (Red Fluorophore). Gai1:RGS12 GoLoco peptide FP, rhodamine, 10 min. 0.44% of 230,000 active. Guanine nucleotide-binding protein G(i) subunit alpha-1 (Homo sapiens), P63096. Potency, µM (top dose mostly 61.6 µM), most hits filed as inhibitors; active means well fitted inhibition curve with a large enough effect, not every such curve was filed as active; inactive means no such curve, though single readings can be large or run the other way; further: nearly all actives have a fitted effect of over 30% in size
JMJD2E inh – qHTS Assay for Inhibitors of Human Jumonji Domain Containing 2E (JMJD2E) | Lysine-specific demethylase 4E (Homo sapiens), B2RXH2 | JMJD2E catalytic domain, FDH-coupled NADH fluorescence (FDH is formaldehyde dehydrogenase) | Potency, µM (doses to about 57.1 µM), usual class: inhibitors | 1.6% of 230,000 active | AID 2147, 2009; further: nearly all actives have a fitted effect of over 50% in size
Hits are given with their value; i = inactive; ? = inconclusive; nt = not tested or not shown; ! = repeats disagree; [ ] = another dose, or the depositor's remark. An excerpt weighted towards active compounds, which were near 8.5% of everything screened. Unless noted, the call rests on the fitted dose curve; in most records, active means well fitted inhibition curve with a large enough effect (not every such curve was filed as active); inconclusive means small, poorly fitted or top-dose-only effect, or another doubt; inactive means no such curve, though single readings can be large or run the other way.

SMILES	ALDH1A1 block	Coupling enz	NPSR antagonist	Sfp inh	GoLoco inh red	JMJD2E inh
O=C(/C(=C/c1ccccc1)c1ccccc1)N1CCCCC1	i	i	i	i	i	i
O=C(NC(=S)Nc1ccccc1)c1ccc(-c2ccccc2)cc1	?	i	i	i	i	i
O=C(CCCOc1ccc(Cl)cc1Cl)NCc1ccncc1	20µM	i	i	i	i	i
Cc1ccc(S(=O)(=O)N/N=C/c2cc([N+](=O)[O-])ccc2O)cc1[N+](=O)[O-]	13µM	i	i	?	i	i
O=C(NN1CCOCC1)c1cccc(COc2cccc(Br)c2)c1	i	i	i	i	i	i
Nc1ccc2c(c1)-c1ccccc1S(=O)(=O)N2	i	i	?	i	2µM	?
Cc1ccc2[nH]c3nc(N/N=C/c4cccc(O)c4)nnc3c2c1	nt	i	nt	i	nt	nt
COc1ccc2c(c1)OCC(Cc1ccc(OC)c(O)c1)C2=O (configuration not stated)	i	i	nt	i	i	i
C/C(CC1CC(C)(C)OC1=O)=N\NC(N)=S (configuration not stated)	nt	i	i	35.5µM	i	?
CCn1cc(C(=O)OCC(=O)Nc2ccc(C(C)C)cc2)c(=O)c2ccc(C)nc21	14.1µM	i	i	i	i	i
C/C(C[n+]1ccccc1)=N\N=C(N)N	i[13.5 µM]	nt	nt	nt	i[14.2 µM]	nt
COc1ccc(N(CC(=O)Nc2ccccc2F)S(=O)(=O)c2ccc(C)c([N+](=O)[O-])c2)cc1	11µM	i	i	i	i	i
O=C(NC(=S)NCCc1ccccc1)c1ccccc1F	nt	nt	nt	i	nt	nt
CCCN1C(=O)SC(CC(=O)Nc2ccc(C)cc2)C1=O (configuration not stated)	22µM	i	i	i	i	i
COc1ccc(C(=O)N/N=C/c2ccc(OC)c(CN3CCc4cc(OC)c(OC)cc4C3C)c2)cc1 (configuration not stated)	?	i	i	100µM	i	?
C[C@@H]1CC[C@H]2C(=O)N3[C@@H](CC[C@@H](C)[C@@H]3c3ccc(Br)cc3)C(=O)N2[C@@H]1c1ccc(Br)cc1	i[13.5 µM]	i	nt	i	nt	nt
O=C(CSc1ccc2ccccc2n1)NCc1ccc2c(c1)OCO2	18µM	i	i	i	i	i
Cn1c(N)c(C(=O)c2ccc(C#N)cc2)c(=O)n(C)c1=O	i	i	i	i	i	i
CC1CC2(CCCCC2)N2C(=O)C(=O)c3cccc1c32 (configuration not stated)	0.045µM	i	i	i	i	i
COc1ccc(-c2nc3ccc([N+](=O)[O-])cc3[nH]2)cc1	i	i	i	i	i	i
COC(=O)c1c(NC(=S)Nc2ccc(CC(=O)O)cc2)sc(C)c1C	25µM	i	i	i	i	i
C[C@H](NC(=O)c1nc[nH]c1C(=O)N[C@@H](Cc1ccccc1)C(=O)OC(C)(C)C)C(=O)OCc1ccccc1	nt	i	nt	i	nt	nt
O=C(Nc1cccc(Br)c1)c1cc(S(=O)(=O)N2CCOCC2)cs1	nt	nt	nt	i	nt	nt
CCOC(=O)c1c(Nc2nc(C)c(C(=O)NC)s2)sc(C)c1C	i	i	i	40µM	i	?
COc1ccc(CN(C)C2c3ccccc3-c3ccccc32)cc1	i	i	i	i	nt	i
SMILES	ALDH1A1 block	Coupling enz	NPSR antagonist	Sfp inh	GoLoco inh red	JMJD2E inh
Cc1cc(S(=O)(=O)N2CCOCC2)ccc1F	i	i	i	i	i	i
O=C(O)Cn1cnc2scc(-c3cccs3)c2c1=O	i	i	i	56.2µM	i	?
Cn1c(CNC(=O)c2ccccc2F)nnc1SCC(=O)N1CCN(c2ccccc2)CC1	?	i	i	i	i	i
CCC(=O)Nc1nc(-c2ccc3c(c2)OCCO3)cs1	?	i	i	i	i	i
Cc1c(C(=O)N2CCN(CCc3ccccn3)CC2)oc2ccc(Cl)cc12	nt	i	nt	i	nt	nt
O=C1CCC([N+](=O)[O-])C(c2ccccc2C(F)(F)F)N1 (configuration not stated)	nt	i	nt	i	nt	nt
O=C(NCCN1CCOCC1)C1CCC(CNS(=O)(=O)c2ccccc2)CC1 (configuration not stated)	12.6µM	i	i	i	i	i
Nc1nnc(SC2CC(=O)N(c3ccccc3)C2=O)s1 (configuration not stated)	3.5µM	i	i	79µM	i	i
OCCOC[C@H]1O[C@H](OCCO)[C@H](OCCO)[C@@H](OCCO)[C@@H]1OCCO (tested in a mixture with another compound)	nt	nt	nt	i	nt	nt
CC(C(=O)Nc1ccccc1-c1ccccc1)N1CCCCC1 (configuration not stated)	20µM	i	i	i	i	i
CCSC(=O)NC1CCCCC1	nt	i	i	i	i	i
CCN(CC)c1nc2c(s1)C(=O)CC(C)(C)C2	12.6µM	i	i	i	i	i
COc1nc(Cl)cn(-c2ccc(C)cc2)c1=O	?	i	i	i	i	i
O=C(CCS(=O)(=O)c1cccc2nonc12)Nc1ccc(Br)cc1	nt	i	nt	i	nt	nt
CCOc1cc(/C=N/N=C(N)N)ccc1OCc1ccc(Cl)cc1	i	i	i	20µM	i	i
CCc1cccc2c1NC(=O)C21N2CCCC2C(C(=O)c2ccc3ccccc3c2)C12C(=O)Nc1ccccc12 (configuration not stated)	20µM	i	i	i	i	?
Cc1cc(=O)[nH]c(N/N=C/c2c[nH]c3ccccc23)n1	?	i	i	28µM	i	i
COC(=O)c1ccccc1NC(=S)NC(=O)COc1ccc(C(C)C)cc1	18µM	i	i	i	i	i
CC(C)[C@H]1CN=C2N(C[C@H](C)NC(=O)CCC3CCCCC3)[C@H](Cc3ccc(O)cc3)CN21	nt	i	i	50.1µM	i	i
CCN(CC)CCCNC(=O)c1ccc(N2CCCCC2)c(NS(=O)(=O)c2ccc(C)cc2)c1	14µM	i	i	?	i	?
O=C(Cn1cnc2ccccc21)OCC(=O)N1CCCc2ccccc21	14.1µM	i	i	i	i	i
O=C(/C(=C/O)N=Nc1ccccc1)c1cccs1	10µM	i	10µM	i	i	i
C[C@@H](N)C(=O)O	i	i	nt	?	i	i
CCN(CC)C(=O)C1CCCN(c2ccc([N+](=O)[O-])cc2/C=N/NC(=O)c2ccc([N+](=O)[O-])cc2)C1 (configuration not stated)	?	i	i	i	i	i
Cc1ccc(C(=O)Nc2sc(C)c(-c3ccccc3)c2C(N)=O)cc1[N+](=O)[O-]	10µM	i	i	44.7µM	i	i
CCCCCCC1NC(C(=O)O)CS1 (configuration not stated)	?	i	i	44.7µM	i	i
